The target in assay [1] is ATP-dependent 6-phosphofructokinase (Trypanosoma brucei brucei) (UniProt O15648). The experiment in a line: qHTS Assay to Find Inhibitors of T. brucei phosphofructokinase: hit validation (AID 492961). Further: on the % scale 0 is the no-effect control and ±100 the full control effect. The method, boiled down:
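Luminescence from ADP-Glo reports ADP generated as T. brucei PFK (1.25 nM) phosphorylates 0.5 mM fructose-6-phosphate using 0.1 mM ATP. Reactions ran 45 min at room temperature, pH 8.0.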
(In general: In qHTS, concentration-response curves come from the screen itself.)

Assay [2] can be described thus: qHTS profiling for inhibitors of Plasmodium falciparum proliferation (AID 504749). Further: potency means the concentration at half of the fitted maximal effect.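 On activity, negative = inhibition: 0% = DMSO vehicle and full inhibition = artemisinin control.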 On all read-outs here: nearly all actives have a fitted effect of over 60% in size. The conditions noted are these: P. falciparum in erythrocytes, SYBR Green DNA, 72 h; for activity, negative = inhibition: at 28.7 µM (top of the series). The method, boiled down:
(§1)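 Each compound contacts P. falciparum-infected red blood cells for 72 h at 37 C; lysis buffer (Tris, EDTA, saponin, Triton X, SYBR Green I) is added and fluorescence measured next morning; values normalized to controls.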

Assay [3] deals with 3D7. The assay is described as above. The conditions noted are these: P. falciparum in erythrocytes, SYBR Green DNA, 72 h; series mostly up to 28.7 µM. The method, boiled down: as §1
Assay [4] has as its system 7G8. Described as above. The conditions noted are these: P. falciparum in erythrocytes, SYBR Green DNA, 72 h; series mostly up to 28.7 µM. The method, boiled down: as §1
Assay [5] has as its system AS120. The description is as above. Particulars: P. falciparum in erythrocytes, SYBR Green DNA, 72 h; series mostly up to 28.7 µM. The method, boiled down: as §1
Assay [6] has as its system ATS189. Described as above. The conditions noted are these: P. falciparum in erythrocytes, SYBR Green DNA, 72 h; series mostly up to 28.7 µM. The method, boiled down: as §1
Assay [7] concerns CP185. The assay is described as above. The conditions noted are these: P. falciparum in erythrocytes, SYBR Green DNA, 72 h; series mostly up to 28.7 µM. The method, boiled down: as §1
For assay [8], the system named is CP191. The assay is described as above. The conditions noted are these: P. falciparum in erythrocytes, SYBR Green DNA, 72 h; series mostly up to 28.7 µM. The method, boiled down: as §1
Assay [9] deals with CP192. The assay is described as above. The conditions noted are these: P. falciparum in erythrocytes, SYBR Green DNA, 72 h; series mostly up to 28.7 µM. The method, boiled down:
as §1

The test system of assay [10] is CP194. Described as above. The conditions noted are these: P. falciparum in erythrocytes, SYBR Green DNA, 72 h; series mostly up to 28.7 µM. The method, boiled down: as §1
The test system of assay [11] is CP201. The assay is described as above. Particulars: P. falciparum in erythrocytes, SYBR Green DNA, 72 h; series mostly up to 28.7 µM. The method, boiled down: as §1
The subject of assay [12] is CP203. Described as above. The conditions noted are these: P. falciparum in erythrocytes, SYBR Green DNA, 72 h; series mostly up to 28.7 µM. The method, boiled down:
as §1

Assay [13] relates to CP247. The assay is described as above. The conditions noted are these: P. falciparum in erythrocytes, SYBR Green DNA, 72 h; series mostly up to 28.7 µM. The method, boiled down: as §1
Assay [14] relates to CP286. Described as above. Particulars: P. falciparum in erythrocytes, SYBR Green DNA, 72 h; series mostly up to 28.7 µM. The method, boiled down: as §1
Assay [15] relates to CP291. The assay is described as above. Particulars: P. falciparum in erythrocytes, SYBR Green DNA, 72 h; series mostly up to 28.7 µM. The method, boiled down:
as §1

For assay [16], the system named is CP305. The description is as above. Particulars: P. falciparum in erythrocytes, SYBR Green DNA, 72 h; series mostly up to 28.7 µM. The method, boiled down: as §1
Assay [17] deals with HB3. Described as above. Particulars: P. falciparum in erythrocytes, SYBR Green DNA, 72 h; series mostly up to 28.7 µM. The method, boiled down: as §1
For assay [18], the system named is P94_40. The description is as above. The conditions noted are these: P. falciparum in erythrocytes, SYBR Green DNA, 72 h; series mostly up to 28.7 µM. The method, boiled down:
as §1

Assay [19] has as its system PC49. The assay is described as above. The conditions noted are these: P. falciparum in erythrocytes, SYBR Green DNA, 72 h; series mostly up to 28.7 µM. The method, boiled down: as §1

Inconclusive results are not listed. Unmarked numbers belong to inactive results. Calls of active or inactive are those of the source. The call rests on the fitted dose curve; in most records, active means well fitted curve in the direction sought with a large enough effect; inconclusive means small, poorly fitted or top-dose-only effect, or another doubt; inactive means no such curve, though single readings can be large; an effect the other way counts as inactive or inconclusive.

The values below come from PubChem BioAssay (NCATS).

Chain of ATP-dependent 6-phosphofructokinase (Trypanosoma brucei brucei) (O15648 whole entry, looked up): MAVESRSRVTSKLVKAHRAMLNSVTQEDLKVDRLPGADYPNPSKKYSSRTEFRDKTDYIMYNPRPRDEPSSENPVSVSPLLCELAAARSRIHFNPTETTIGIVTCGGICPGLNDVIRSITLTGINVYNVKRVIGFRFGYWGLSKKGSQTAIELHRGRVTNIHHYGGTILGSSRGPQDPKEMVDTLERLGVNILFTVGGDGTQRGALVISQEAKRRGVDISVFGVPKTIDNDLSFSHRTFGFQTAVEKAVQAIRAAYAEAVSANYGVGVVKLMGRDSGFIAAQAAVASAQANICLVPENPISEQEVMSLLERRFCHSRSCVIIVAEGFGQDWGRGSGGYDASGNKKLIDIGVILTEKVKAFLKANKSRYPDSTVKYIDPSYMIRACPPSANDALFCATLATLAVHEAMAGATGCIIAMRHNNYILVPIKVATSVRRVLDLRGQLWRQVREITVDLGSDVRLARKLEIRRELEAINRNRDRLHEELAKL

`Cc1ccc(Nc2ncccc2C(=O)O)cc1C`: the Potency entry in assay [1], in assay [3], in assay [4], in assay [5], in assay [6] and in assay [7] was “inactive” in each case. For the same molecule, the Potency result in assay [8], in [9], in assay [10], in assay [11], in assay [12] and in [13] was “inactive” in each case. The Potency entry in assay [14], in assay [15], in [16], in assay [17], in [18] and in [19] was “inactive” throughout. The figures for the activity, negative = inhibition in assay [2] (parasite line A) and in assay [2] (parasite line B) were 6.4% and 7.72%, respectively.
Turning to `CC(C)C[C@@H](NC(=O)[C@@H](Cc1ccccc1)NC(=O)c1cnccn1)B(O)O`, in assay [1], the Potency result is “inactive”. Further, the Potency is 79.4 nM (active) in [2] (parasite line A); 79.4 nM (active) in [2] (parasite line B); 112 nM (active) in [3]; 39.8 nM (active) in assay [4]; 100 nM (active) in assay [5]; 112 nM (active) in assay [6]. In addition, the Potency in [7] was 112 nM (active); in assay [8] it was 100 nM (active); in assay [9], 190 nM (active); in assay [10], 426 nM (active); in assay [11], 536 nM (active); in [12], 338 nM (active). The Potency was 126 nM (active) in assay [13]; 89.1 nM (active) in [14]; 151 nM (active) in assay [15]; 757 nM (active) in assay [16]; 79.4 nM (active) in assay [17]; 126 nM (active) in assay [18]. Moreover, the Potency in [19] is 158 nM (active).
As for `C=CCn1c(=O)n(C2OC(CO)C(O)C2O)c2nc(N)[nH]c(=O)c21` (stereo not given), the Potency result in assay [1], in [3], in [4], in assay [5], in assay [6] and in [7] was “inactive” throughout. In addition, the Potency result in assay [8], in assay [9], in assay [10], in assay [11], in assay [12] and in assay [13] was “inactive” in each case. Moreover, the Potency entry in assay [14], in [15], in assay [16], in assay [17], in [18] and in assay [19] was “inactive” in each case. Moreover, the activity, negative = inhibition is 5.09% in [2] (parasite line A) and -6.68% in assay [2] (parasite line B).
For the molecule `NC(C(=O)O)c1ccc(O)cc1` (stereo not given), the Potency result in assay [1], in [3], in [4], in assay [5], in assay [6] and in assay [7] was “inactive” in each case. The Potency result in assay [8], in assay [9], in [10], in [11], in [12] and in assay [13] was “inactive” each time. Further, the Potency entry in [14], in assay [15], in assay [16], in [17], in assay [18] and in assay [19] was “inactive” throughout. In addition, the activity, negative = inhibition in assay [2] (parasite line A) was 3.02%; in assay [2] (parasite line B), 9.1%.
On to `CC(=O)NC1[C@H]([C@H](O)[C@H](O)CO)OC(C(=O)O)=C[C@H]1N=C(N)N` (stereo not given in full), for which the Potency entry in assay [1], in assay [3], in assay [4], in [5], in assay [6] and in assay [7] was “inactive” each time. In addition, the Potency entry in assay [8], in assay [9], in assay [10], in assay [11], in assay [12] and in [13] was “inactive” each time. Besides, the Potency entry in assay [14], in [15], in assay [16], in [17], in [18] and in assay [19] was “inactive” in each case. The values for the activity, negative = inhibition in [2] (parasite line A) and in assay [2] (parasite line B) were 4.99% and 6.49%, respectively.
